Results: PubChem BioAssay AID1043 (National Center for Advancing Translational Sciences (NCATS), 2008)
Records with an inconclusive call do not appear. Active and inactive are the calls of the source. Calls come from the whole dose curve.

experiment: H358 Cell Viability Secondary Assay for qHTS Assay for Epigenetic Modulators; conditions: H358 NSCLC viability, MTS absorbance, 4 days
Description: NIH Molecular Libraries Screening Centers Network [MLSCN] NIH Chemical Genomics Center [NCGC] MLSCN Grant: 1 X01 MH079860-01 Assay Provider: Elisabeth D. Martinez, University of Texas SW Medical Center NCGC Assay Overview: This secondary assay characterizes selected actives identified in the qHTS of the Locus Derepression (LDR) assay (PubChem AID 597). The LDR assay detects the derepression of a GFP reporter that is stably integrated in a region of the genome of murine c127i mammary cells that is presumably silenced. Compounds that cause derepression of the locus to express GFP are identified by enumerating GFP positive cells using a laser-scanning microplate cytometer. Selected LDR actives were assayed for killing of H358 non-small cell lung carcinoma (NSCLC) cells. Certain epigenetic drugs, like histone deacetylase inhibitors, can block cancer cell growth. H358 cell viability was measured using Cell Titer 96 AQueous One (Promega), an assay which detects the ability of metabolically active cells to reduce a tetrazolium salt substrate (MTS), into a soluble formazan product that can be measured by colorimetry.
NCGC Assay Protocol Summary Viability assays: H358 cells were plated in 96-well flat bottom tissue culture dishes (Corning) and grown overnight at 37 C and 5% CO2, then treated with increasing concentrations of compounds, incubated for four days, and assayed for viability using the Cell Titer 96 AQueous One kit (Promega) according to the manufacturer's protocol. Absorbance at 490 nm and 650 nm (reference) was measured by a Spectra Max (Molecular Devices). Data were normalized to the untreated control (100% viability). Each cell line was tested in one or two independent assays, each containing 4 or 8 replicates. For further details, see R.L. Johnson, W. Huang, A. Jadhav, C.P. Austin, J. Inglese, E.D. Martinez, A Quantitative High-Throughput Screen Identifies Potential Epigenetic Modulators of Gene Expression, Analytical Biochemistry (2007), doi: 10.1016/j.ab.2007.12.028

Row | Compound | Potency | outcome
1 | O=Nc1ccc(O)c2ncccc12 | 3000 nM (active) | –
2 | CN1CCN(Cc2cc(Cl)c3cccnc3c2O)CC1 | 2000 nM (active) | –
3 | COc1ccc(C(NC(=O)C(C)C)c2ccc3cccnc3c2O)cc1 (centres undefined) | 200 nM (active) | –
4 | CC(C)C(=O)NC(c1ccc(N(C)C)cc1)c1ccc2cccnc2c1O (centres undefined) | 200 nM (active) | –
5 | CN1C(=S)SC(c2ccccc2)N(C)C1c1ccccc1 (centres undefined) | – | inactive
6 | CC(/C=C/C(=O)NO)=C\[C@@H](C)C(=O)c1ccc(N(C)C)cc1 | 40 nM (active) | –
7 | CC(C)C(=O)NC(c1ccco1)c1ccc2cccnc2c1O (centres undefined) | 500 nM (active) | –
8 | O=C(CSc1cccc2cccnc12)NCc1ccccc1 | – | inactive
9 | CC(C)C(=O)NC(c1ccco1)c1cc([N+](=O)[O-])c2cccnc2c1O (centres undefined) | 6000 nM (active) | –
